Reference: PubChem BioAssay (NCATS)
Results filed as inconclusive are left out. Calls of active or inactive are those of the source. The call rests on the fitted dose curve; in most records, active means well fitted curve in the direction sought with a large enough effect; inconclusive means small, poorly fitted or top-dose-only effect, or another doubt; inactive means no such curve, though single readings can be large; an effect the other way counts as inactive or inconclusive.

How the values were obtained:
[1] = molecular target: Glutathione peroxidase 1 (Homo sapiens) (UniProt P07203); assay: Primary qHTS Assay for Inhibitors of Recombinant Selenoprotein Glutathione Peroxidase 1 (GPX1) (AID 1845191); further: nearly all actives have a fitted effect of over 65% in size
Chain of Glutathione peroxidase 1 (Homo sapiens) (P07203 whole entry, looked up): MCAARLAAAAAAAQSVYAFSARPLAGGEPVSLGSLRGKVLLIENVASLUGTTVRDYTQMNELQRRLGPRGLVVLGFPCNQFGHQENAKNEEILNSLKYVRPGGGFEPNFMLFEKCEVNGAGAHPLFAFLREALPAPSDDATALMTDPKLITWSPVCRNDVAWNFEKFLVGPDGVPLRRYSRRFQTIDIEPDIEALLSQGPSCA
In short: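 Recombinant GPX1 (10 nM final) was preincubated with compound for 30 min at room temperature, then reacted with 1 mM GSH, 0.5 mM CHP, 0.5 mM NADPH and 100 nM glutathione reductase; NADPH fluorescence (340/450 nm) was read at 0 and 15 min.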

[2] = molecular target: Phospholipid hydroperoxide glutathione peroxidase GPX4 (Homo sapiens) (UniProt P36969); assay: Primary qHTS Assay for Inhibitors of Recombinant Selenoprotein Glutathione Peroxidase 4 (GPX4) (AID 1845192); further: nearly all actives have a fitted effect of over 65% in size
Chain of Phospholipid hydroperoxide glutathione peroxidase GPX4 (Homo sapiens) (P36969 whole entry, looked up): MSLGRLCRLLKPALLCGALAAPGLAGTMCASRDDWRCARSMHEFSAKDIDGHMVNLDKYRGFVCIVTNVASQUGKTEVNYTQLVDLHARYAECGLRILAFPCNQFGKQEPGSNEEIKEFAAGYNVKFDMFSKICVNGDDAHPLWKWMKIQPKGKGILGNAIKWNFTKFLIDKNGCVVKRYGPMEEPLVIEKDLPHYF
In short: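 GR-coupled readout: 100 nM GR, 1 mM GSH, 0.5 mM NADPH; NADPH fluorescence (ex 340/em 450 nm) read at t=0 and after 15 min RT. GPX4 200 nM, preincubated 30 min with compound; substrate 0.5 mM CHP.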

[3] = Quantitative High-Throughput drug screen in 47 multiple myeloma cell lines against the NCATS MIPE library collection: FR4_PLB cell viability assay (AID 1918924; further: nearly all actives have a fitted effect of over 35% in size; further: potency means the concentration at half of the fitted maximal effect)
In short: (§1)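 Viability readout: CellTiter-Glo luminescence following 5 min room-temperature incubation with reagent. Prior exposure: 48 h, 37C, humidified 5% CO2, 500 cells per well.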

[4] = Quantitative High-Throughput drug screen in 47 multiple myeloma cell lines against the NCATS MIPE library collection: AMO1_DSMZ cell viability assay (AID 1918927; further: nearly all actives have a fitted effect of over 30% in size; further: potency means the concentration at half of the fitted maximal effect)
In short: (§2)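 Inhibition of cell viability is measured here. Each line was plated at 500 cells per well, treated with MIPE 4.0 drugs, kept 48 hours at 37C, then assayed for ATP content by CellTiter-Glo luminescence.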

[5] = Quantitative High-Throughput drug screen in 47 multiple myeloma cell lines against the NCATS MIPE library collection: ARP1_JJKsccF8 cell viability assay (AID 1918928; further: nearly all actives have a fitted effect of over 40% in size; further: potency means the concentration at half of the fitted maximal effect)
In short: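 Here, 48 h treatment with MIPE 4.0 agents at 37 °C preceded an ATP luminescence read. Plating density was 500 cells per well.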

[6] = Quantitative High-Throughput drug screen in 47 multiple myeloma cell lines against the NCATS MIPE library collection: Karpas620_DSMZ cell viability assay (AID 1918959); further: nearly all actives have a fitted effect of over 30% in size; further: potency means the concentration at half of the fitted maximal effect
In short: as §1

[7] = Quantitative High-Throughput drug screen in 47 multiple myeloma cell lines against the NCATS MIPE library collection: Delta47_JCRB cell viability assay (AID 1918925; further: nearly all actives have a fitted effect of over 45% in size; further: potency means the concentration at half of the fitted maximal effect)
In short: as §2

[8] = Quantitative High-Throughput drug screen in 47 multiple myeloma cell lines against the NCATS MIPE library collection: EJM_DSMZ cell viability assay (AID 1918926; further: nearly all actives have a fitted effect of over 30% in size; further: potency means the concentration at half of the fitted maximal effect)
In short: as §2

[9] = Quantitative High-Throughput drug screen in 47 multiple myeloma cell lines against the NCATS MIPE library collection: ARD_JJKsccE7 cell viability assay (AID 1918929; further: potency means the concentration at half of the fitted maximal effect)
In short: as §2

Measured: Potency

Cc1nnc(NS(=O)(=O)c2ccc(N)cc2)s1
inactive: [1] | [2] | [3]
active: [4] 1.87 µM | [5] 20.9 µM | [6] 1.66 µM

COc1cc([C@@H]2c3cc4c(cc3[C@H](O)[C@H]3COC(=O)[C@H]23)OCO4)cc(OC)c1OC
not listed: [3]
inactive: all other assays above

O=c1oc2c(O)c(O)cc3c(=O)oc4c(O)c(O)cc1c4c23
not listed: [4] | [5] | [8]
inactive: all other assays above

COC(c1ccccc1)(c1ccccc1)[C@H](Oc1nc(C)cc(C)n1)C(=O)O
not listed: [3]
inactive: all other assays above

CC(C)(C)NC(=O)[C@H]1CC[C@H]2[C@@H]3CC[C@H]4NC(=O)C=C[C@]4(C)[C@H]3CC[C@]12C
active: [7] 0.526 µM | [8] 0.662 µM | [4] 18.7 µM | [9] 20.9 µM
inactive: [1] | [2] | [5]

CC(C)C[C@H](NC(=O)[C@H](CCc1ccccc1)NC(=O)CN1CCOCC1)C(=O)N[C@@H](Cc1ccccc1)C(=O)N[C@@H](CC(C)C)C(=O)[C@@]1(C)CO1
inactive: [1] | [2]
active: [7] 0.001 µM | [8] 0.0105 µM | [4] 0.0066 µM | [5] 0.0074 µM | [9] 0.001 µM | [6] 0.001 µM

COC(=O)Nc1nc2ccc(S(=O)c3ccccc3)cc2[nH]1 (stereo not given)
inactive: [1] | [2] | [6]
active: [3] 7.43 µM | [7] 6.62 µM | [5] 16.6 µM

C[C@@H](NCCCc1cccc(C(F)(F)F)c1)c1cccc2ccccc12
inactive: [1] | [2] | [7] | [8] | [5]

O=C(O)c1cn(C2CC2)c2cc(N3CCNCC3)c(F)cc2c1=O
inactive: [1] inactive [at 9.52 µM] | [2] | [3] | [8] | [5] | [6]

CCCc1nc(C)c2c(=O)[nH]c(-c3cc(S(=O)(=O)N4CCN(CC)CC4)ccc3OCC)nn12
inactive: [1] | [2]
active: [7] 5.9 µM | [8] 9.35 µM | [4] 7.43 µM | [5] 5.26 µM | [9] 6.62 µM | [6] 2.35 µM

C[C@]12C=CC(=O)C=C1CC[C@@H]1[C@@H]2C(=O)C[C@@]2(C)[C@H]1CC[C@]2(O)C(=O)CO
not listed: [7] | [9]
inactive: all other assays above

CC(C)(C#N)c1cc(Cn2cncn2)cc(C(C)(C)C#N)c1
not listed: [5] | [7]
inactive: all other assays above

CC(C)C1CCC(C(=O)N[C@H](Cc2ccccc2)C(=O)O)CC1 (stereo not given in full)
not listed: [3] | [9]
inactive: all other assays above

O[C@@H](CNC[C@H](O)[C@H]1CCc2cc(F)ccc2O1)[C@@H]1CCc2cc(F)ccc2O1
active: [7] 18.7 µM | [4] 26.4 µM | [5] 14.8 µM | [6] 20.9 µM
inactive: [1] | [2] | [8]

Cc1ncc([N+](=O)[O-])n1CCO
not listed: [3] | [4] | [9]
inactive: all other assays above

Cc1ccnc2c1NC(=O)c1cccnc1N2C1CC1
active: [7] 20.9 µM
inactive: [1] | [2] | [8] | [5] | [6]

CCOC(=O)[C@H](CCc1ccccc1)N[C@H]1CCc2ccccc2N(CC(=O)O)C1=O
inactive: [1] | [2]
active: [7] 20.9 µM | [8] 23.5 µM | [4] 7.43 µM | [9] 18.7 µM | [6] 14.8 µM

O=C(N[C@H](CO)[C@H](O)c1ccc([N+](=O)[O-])cc1)C(Cl)Cl
not listed: [3]
inactive: all other assays above

NS(=O)(=O)c1cc2c(cc1Cl)NC(C(Cl)Cl)NS2(=O)=O (stereo not given)
not listed: [7]
inactive: all other assays above

O=C(O)c1ccc(-n2nc(-c3ccccc3O)nc2-c2ccccc2O)cc1
active: [3] 23.5 µM | [4] 29.6 µM
inactive: [1] | [2]

CC(=O)[C@H]1CC[C@H]2[C@@H]3CCC4=CC(=O)CC[C@]4(C)[C@H]3CC[C@]12C
inactive: [1] | [2] | [7] | [4]

C[C@@H]1CN(c2c(F)c(N)c3c(=O)c(C(=O)O)cn(C4CC4)c3c2F)C[C@H](C)N1
not listed: [3] | [7] | [9]
inactive: all other assays above

COc1cccc(N(C)C(=S)Oc2ccc3c(c2)CCCC3)n1
active: [9] 23.5 µM
inactive: [1] | [2] | [7] | [8]

S=P(N1CC1)(N1CC1)N1CC1
inactive: [1] | [2] inactive [at 0.409 µM] | [8] | [5] | [6]

CCCCOc1ccc(CC(=O)NO)cc1
inactive: [1] | [2]
active: [8] 5.26 µM | [4] 11.8 µM | [5] 13.2 µM | [6] 18.7 µM

CCc1cc(C(N)=S)ccn1
not listed: [3] | [7]
inactive: all other assays above

CCC(C)(C)c1ccc(CC(C)CN2C[C@@H](C)O[C@@H](C)C2)cc1 (stereo not given in full)
inactive: [1] | [2] | [9] | [6]

OC(Cn1cncn1)(Cn1cncn1)c1ccc(F)cc1F
active: [4] 0.0418 µM
not listed: [3] | [7]
inactive: all other assays above

Nc1nc(=S)c2[nH]cnc2[nH]1
active: [7] 2.96 µM | [5] 1.32 µM
inactive: [1] | [2] | [9] | [6]
